High-throughput results deposited in PubChem by Broad Institute.
PDI inh = PDI (human) enzyme inhibition | PDI insulin aggregation turbidity, A650, 90 min | inhibition, % at 10 µM | 350,000 compounds, 0.052% hits | AID 588391;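 active = mean inhibition across replicates of 30% or more, whatever share of single replicates reach that level; inconclusive = mean inhibition below 30% while every single replicate reaches 30%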
MLL AF4-AF9 inh = inhibitors of human MLL-AF4/AF9 interaction. AlphaScreen, biotin-AF4 peptide binding to FLAG-AF9. 350,000 compounds, 0.47% hits. P42568. inhibition, % at 10 µM;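 active = every replicate reaching a set inhibition limit, whatever the replicate mean, cut at about 25% in these data; inconclusive = mean inhibition reaches that limit but some replicates miss it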
ERAP1 HTS inh = inhibitors of human ERAP1 aminopeptidase. 340,000 compounds, 0.15% hits. inhibition, % at 10.7 µM. recombinant ERAP1, Leu-AMC fluorescence, 60 min. Q9NZ08;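 active = mean replicate inhibition of at least 30%, or all replicates individually reaching that 30% level; inactive = mean below 30% and not every replicate reaching it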
ERp5 inh = ERp5 (human) disulfide isomerase inhibition; Q15084; ERp5 insulin aggregation, absorbance 650 nm, 90 min; inhibition, % at 9.99 µM; 350,000 compounds, 0.05% hits; AID 651711;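 active = mean replicate inhibition above about 25%, with every replicate also reaching it, limit read from the data, passing the limit was not always enough; inconclusive = only one of those two criteria met; inactive = neither criterion met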
Target sequence (Q15084 whole entry, looked up): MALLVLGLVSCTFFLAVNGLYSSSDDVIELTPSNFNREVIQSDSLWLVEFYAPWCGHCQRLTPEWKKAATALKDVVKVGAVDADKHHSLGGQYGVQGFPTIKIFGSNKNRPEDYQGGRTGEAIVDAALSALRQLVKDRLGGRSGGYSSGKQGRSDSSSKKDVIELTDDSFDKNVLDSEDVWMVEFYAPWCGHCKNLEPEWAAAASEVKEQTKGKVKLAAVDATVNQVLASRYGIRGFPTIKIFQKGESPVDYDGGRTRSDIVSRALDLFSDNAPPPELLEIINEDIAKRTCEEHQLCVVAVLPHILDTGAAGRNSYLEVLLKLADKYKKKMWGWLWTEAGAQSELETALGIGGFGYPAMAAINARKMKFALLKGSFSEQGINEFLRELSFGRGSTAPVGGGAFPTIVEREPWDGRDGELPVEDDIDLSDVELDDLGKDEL
DENV2 CPE rescue = protects cells from dengue virus 2 cytopathic effect; 350,000 compounds, 1.7% hits; CPE inhibition, % at 9.99 µM; AID 651640; DENV2-infected cells, cytopathic effect rescue, plate reader; in the data active = CPE inhibition above about 20%, passing the limit was not always enough; inconclusive = no clear call, values can overlap the other calls; tested in BHK-21 cells
Hits are given with their value; i = inactive; ? = inconclusive; nt = no result shown. An excerpt weighted towards active compounds, which were near 1.8% of everything screened.

SMILES	PDI inh	MLL AF4-AF9 inh	ERAP1 HTS inh	ERp5 inh	DENV2 CPE rescue
O=C(C[C@H]1CC[C@H]2[C@@H](COC[C@@H](O)CN2S(=O)(=O)c2cccc(Cl)c2)O1)Nc1ccc(-c2ccccc2)cc1	nt	i	i	i	i
Cc1ccc(S(=O)(=O)N[C@H]2C=C[C@H](CC(=O)NCc3ccc(Cl)c(Cl)c3)O[C@@H]2CO)cc1	nt	i	i	i	i
O=C(C[C@H]1CC[C@@H](NC(=O)C2CCOCC2)[C@H](CO)O1)Nc1nccs1	nt	i	i	i	i
COCCNC(=O)CN(C(=O)CCC(=O)Nc1ccccn1)c1cc(C)ccc1C	i	26	i	i	i
C[C@@H]1CN([C@@H](C)CO)C(=O)c2cc(NS(=O)(=O)c3ccc(F)cc3)ccc2O[C@H]1CN(C)C(=O)NC1CCCCC1	nt	i	i	i	34.6
C[C@H](CO)N1C[C@H](C)[C@@H](CN(C)C(=O)Nc2ccc(C(F)(F)F)cc2)OCCCC[C@H](C)Oc2ccc(NC(=O)C3CCCCC3)cc2C1=O	nt	i	i	i	86.9
CCOC(=O)C1=CN2CCCC[C@@H]2CC1=O	i	i	nt	i	i
CO[C@@H]1CN(C)C(=O)c2cc(NS(C)(=O)=O)ccc2OC[C@@H](C)N(CCC(F)(F)F)C[C@@H]1C	nt	nt	nt	i	i
CCNC(=O)[C@H]1[C@H](CO)[C@H]2Cn3c(ccc(-c4cccc(C(=O)N(C)C)c4)c3=O)[C@@H]1N2	nt	i	i	i	?
Cc1ccccc1-c1csc(C(C)(O)c2ccccc2)n1 (configuration not stated)	i	i	i	i	31
C[C@@H]1CN([C@@H](C)CO)C(=O)c2cc(NS(=O)(=O)c3ccc(F)cc3)ccc2O[C@H]1CN(C)C	nt	i	i	i	i
N#Cc1ccc(C(=O)N(Cc2ccco2)c2c(N)n(Cc3ccccc3)c(=O)[nH]c2=O)cc1	33	i	i	i	i
O=C(CC1CC1)Nc1ccc2c(c1)[C@H]1C[C@H](CC(=O)NC3CCCCC3)O[C@@H](CO)[C@H]1O2	nt	i	i	i	i
CN1C(=O)c2cc(NC(=O)Cc3cccs3)ccc2OC[C@H]2O[C@H](CC(=O)O)CC[C@H]21	nt	i	i	i	i
COc1ccc(NC(=O)N(C)C[C@H]2Oc3ccc(NS(=O)(=O)c4c(C)noc4C)cc3C(=O)N([C@@H](C)CO)C[C@H]2C)cc1	nt	i	i	i	i
C[C@H](CO)N1C[C@H](C)[C@H](CN(C)C)Oc2cc(C#CC3CCCC3)ccc2S1(=O)=O	nt	i	i	i	59
OC(c1ccccc1)C(NCc1ccccc1)c1ccccc1 (configuration not stated)	i	i	i	i	21
CCC[C@@H](CN1CCC[C@H]1CN1C(N)=NC[C@H]1CC(C)C)N1C[C@@H](Cc2ccccc2)N(CCc2ccc(Cl)c(Cl)c2)C1=N	i	33.3	i	i	55.2
C[C@@H]1CN([C@@H](C)CO)C(=O)Cc2cc(NC(=O)CCCN(C)C)ccc2O[C@@H]1CN(C)S(=O)(=O)c1cccs1	nt	nt	nt	nt	i
O=C(Nc1ccccc1C(F)(F)F)C(O)(c1ccccc1)C1CCCCC1 (configuration not stated)	i	i	i	i	50
C[C@@H]1CN([C@H](C)CO)C(=O)Cc2cc(NS(=O)(=O)c3ccccc3)ccc2O[C@@H]1CN(C)Cc1ccc(-c2ccccc2)cc1	nt	i	i	i	56
C[C@H](NC(=O)C[C@H]1C=C[C@H](NC(=O)C2CCC2)[C@@H](CO)O1)c1ccccc1	nt	i	i	i	i
CN(C)CC(=O)N1CCCCN2[C@@H](CO)[C@@H](c3ccc(-c4cccnc4)cc3)[C@@H]2C1	nt	i	i	i	i
C/C=C/c1cnc2c(c1)C(=O)N([C@H](C)CO)C[C@@H](C)[C@H](CN(C)Cc1cncnc1)O2	nt	i	i	i	i
COc1ccc2c3c([nH]c2c1)[C@H](CO)N(C(C)=O)CC31CCN(Cc2cc(-c3ccccc3)on2)CC1	nt	30	i	i	?
SMILES	PDI inh	MLL AF4-AF9 inh	ERAP1 HTS inh	ERp5 inh	DENV2 CPE rescue
Cc1ccccc1NC(=O)c1c(C)nc(SCC(=O)OCc2ccccc2)c(C#N)c1-c1ccc(F)cc1	i	i	i	i	20
COc1ccc(C(CNS(=O)(=O)c2ccc(NC(C)=O)c(OC)c2)N2CCCCC2)cc1 (configuration not stated)	i	i	i	i	i
O=c1[nH]c(=S)[nH]c2sccc12	i	i	50	i	nt
CN1c2ccc(Br)cc2[C@@H]2[C@@H](CCN2C(=O)C2CCC2)[C@@H]1CO	nt	i	i	i	i
COC(=O)c1cc(=O)n(-c2ccc(F)cc2)c(=Nc2ccc(F)cc2)s1	nt	27	i	i	i
C[C@@H]1CN([C@@H](C)CO)C(=O)Cc2cc(NS(=O)(=O)c3cn(C)cn3)ccc2O[C@H]1CN(C)Cc1ccc(C(=O)Nc2ccccc2N)cc1	nt	i	i	i	107
O=C(O)c1ccccc1	nt	i	i	i	110.1
Cc1ccc(S(=O)(=O)Nc2ccc3c(c2)C(=O)N([C@@H](C)CO)C[C@@H](C)[C@H](CN(C)S(=O)(=O)c2ccc(Cl)cc2)OCCCC[C@@H](C)O3)cc1	nt	nt	nt	nt	83
CCc1cc(=O)oc2cc(OC(=O)CN3C(=O)NC4(CCCC4)C3=O)ccc12	i	i	i	i	i
CCC(=O)N1CCCCN2[C@@H](CO)[C@@H](c3ccc(C#Cc4ccccc4F)cc3)[C@@H]2C1	nt	i	i	i	?
O=C1C2C(c3ccccc3)CC=CC2[C@H](c2ccc3ccccc3c2)N1Cc1ccccc1 (some centres not stated)	i	i	i	i	nt
CCNC(=O)C[C@@H]1CC[C@@H]2[C@H](COC[C@@H](O)CN2Cc2ccncc2)O1	nt	i	i	i	i
CCN1CCN(CCCNC(=O)CCC(=O)N2CC(C)Oc3ccc(C)cc32)CC1 (configuration not stated)	nt	49	i	i	i
CO[C@@H]1CN(C)C(=O)c2cc(NS(=O)(=O)c3ccccc3)ccc2OC[C@@H](C)NC[C@@H]1C	nt	i	i	i	29
COc1ccc2c3c([nH]c2c1)[C@@H](CO)N(Cc1ccccc1Cl)CC31CN(C(=O)C2CC2)C1	nt	i	i	i	23
COc1ccc2c3c([nH]c2c1)[C@H](CO)N(C(=O)C1CCC1)CC31CN(C)C1	nt	i	i	i	i
O=C(N[C@@H]1CC[C@H](CCNC(=O)C2CCCCC2)O[C@@H]1CO)c1ccccn1	nt	i	i	i	149
C[C@@H]1CN([C@H](C)CO)C(=O)c2cc(NC(=O)CCC(F)(F)F)ccc2O[C@@H](C)CCCCO[C@H]1CN(C)Cc1ccc(Cl)c(Cl)c1	nt	i	i	i	71
COc1c2c(cc3oc(CO[C@@H]4O[C@H](CO)[C@@H](O)[C@H](O)[C@H]4O)cc(=O)c13)O[C@H](C(C)(C)O)C2	i	i	i	i	24
CO[C@@H]1CN(C)C(=O)c2ccc(NC(=O)Cc3ccccc3)cc2OC[C@@H](C)N(C(C)=O)C[C@H]1C	nt	i	i	i	i
c1ccc2c(C[C@@H]3CNCCN3CCCCC3CCCCC3)cccc2c1	i	i	i	i	24
C[C@@H]1CN([C@@H](C)CO)C(=O)c2cc(NC(=O)Nc3cccc4ccccc34)ccc2O[C@H]1CN(C)CC1CCCCC1	nt	i	i	i	34.0
COc1ccc2c3c(n(C)c2c1)[C@@H](CO)NCC31CN(Cc2cc(F)ccc2F)C1	nt	i	nt	nt	31
Cc1ccc2[nH]c(-c3cccc(F)c3)cc(=O)c2c1	i	i	i	i	nt
C[C@@H]1CN([C@H](C)CO)C(=O)c2cc(-c3ccccc3)cnc2O[C@@H]1CN(C)C(=O)c1ccccc1F	nt	i	nt	i	105
O=C(C[C@H]1CC[C@H](NS(=O)(=O)c2ccccc2)[C@H](CO)O1)N1CCc2ccccc2C1	nt	i	i	i	i
